CSC inhib: cancer stem cell viability inhibitors, primary screen, luminescence | inhibition, % at 7.5 µM | actives 1.1% (n = 300,000) | cancer stem cell-like cells viability; in the data active = inhibition above about 75%; inconclusive = no clear call, values can overlap the other calls; tested in HMLE shEcad cells
Mdm2 MdmX PPI: inhibitors of human Mdm2-MdmX association, primary screen, cell-based, luminescence, split luciferase, SaOS-2, uHTS; Protein Mdm4 (Homo sapiens) + E3 ubiquitin-protein ligase Mdm2 (Homo sapiens), …; SaOS-2 split-luciferase Mdm2/MdmX complementation; inhibition, % at 8 µM; actives 3% (n = 330,000);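 active = inhibition of at least 50% at 8 µM in the primary screen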
PP5 primary: PP5 phosphatase inhibitors, primary screen, biochemical, fluorescence | Serine/threonine-protein phosphatase 5 (Homo sapiens), P53041 | actives 0.18% (n = 320,000) | inhibition, % at 6.7 µM | purified PP5c, OMFP substrate fluorescence | AID 1987, 2009;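 active = inhibition above the campaign's mean inhibition across all tested compounds plus 3 SD, cut at about 9.5% in these data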
PP1 counter: PP1-alpha phosphatase inhibitors, primary screen, counter-screen for PP5 inhibitor project, biochemical, fluorescence, OMFP substrate, single point; Serine/threonine-protein phosphatase PP1-alpha catalytic subunit (Homo sapiens), P62136; purified PP1alpha; inhibition, % at 6.7 µM; actives 0.9% (n = 320,000);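 active = inhibition above the mean inhibition of all tested compounds plus 3 SD, computed separately for each screening campaign, cut at about 15% in these data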
Beta apoptosis: inhibitors of cytokine-induced beta cell apoptosis, primary screen, luminescence. INS-1E cytokine-induced death, ATP luminescence, 48 h; percent of positive-control rescue, neutral wells zero. protection from apoptosis, % (test concentration not listed). actives 0.8% (n = 300,000);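 active = Every replicate reaches about 75%, or at least half do and their mean reaches it too, limit read from the data; inconclusive = At least half of replicates reach the limit but their mean does not; inactive = Under half of replicates reach the limit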;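 also: higher means more ATP so stronger rescue from cytokine killing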
Calb FLC: C. albicans growth inhibition with fluconazole, primary screen, CaCi-2 strain, Alamar Blue fluorescence. C. albicans CaCi-2 (fluconazole-resistant clinical isolate) + fluconazole, 48 h. growth inhibition, % (no concentration beside the values). actives 0.57% (n = 300,000). AID 1979, 2009;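 active = growth inhibition above about 58% in most replicates, limit read from the data, passing the limit was not always enough; inconclusive = exactly half the replicates above a set limit; inactive = most replicates below a set limit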;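 also: all wells also contain fluconazole at 8 µg/ml as a sub-toxic cotreatment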
Mdm2 MdmX conf: Mdm2-MdmX complex disruptors, retested hits, confirmation, luminescence, single concentration; AID 489028, 2010; inhibition, % at 8 µM; actives 55% (n = 10,000); Mdm2-MdmX binding, luminescent assay; shares compounds with Mdm2 MdmX PPI; in the data active = inhibition above about 40%
FLuc counter: full-length luciferase signal inhibition, confirmation, counter-screen for Mdm2/MdmX interaction inhibitor project, cell-based, single concentration, SaOS-2 | shares compounds with Mdm2 MdmX PPI | SaOS-2 full-length luciferase counterscreen, luminescence | inhibition, % at 8 µM | actives 77% (n = 6,200);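 active = mean inhibition at 8 µM reaching about 37%, which flags the compound as non-specific, limit read from the data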;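 also: p53-null SaOS-2 cells with luciferase driven by a doxycycline-inducible promoter; compound on cells about two nights before reading with doxycycline added after day one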
Hits are given with their value; – = inactive; ? = inconclusive; · = no result given. An excerpt weighted towards active compounds, which were near 4.9% of everything screened.

SMILES	CSC inhib	Mdm2 MdmX PPI	PP5 primary	PP1 counter	Beta apoptosis	Calb FLC	Mdm2 MdmX conf	FLuc counter
CCOC(=O)CSc1nnc(-c2cc(OC)c(OC)c(OC)c2)o1	–	–	–	–	–	–	·	·
CC1CCC(C(C)C)C(OC(=O)Cn2c(-c3ccc(Br)cc3)[n+](C)c3ccccc32)C1 (stereo not drawn)	–	100	–	–	106	108	95	57
Cc1ccc(NC(=S)N(CCCN2CCCC2)Cc2cccn2Cc2ccc(Cl)cc2)cc1C	–	58	–	–	–	–	–	·
O=C(Nc1ccccc1Cl)c1ccc(Cl)cc1Cl	–	–	–	–	–	–	·	·
COCCn1c(Cc2ccccc2)nnc1SCC(=O)NC1CC1	–	–	–	–	–	–	·	·
Cc1cccc(/C=C2/Sc3ccc(C(=O)NCCCN4CCOCC4)cc3NC2=O)c1	115	53	–	–	–	–	–	·
CCCc1nn2c(=O)cc(CSCC(=O)Nc3ccc(OC)cc3)nc2s1	–	–	–	–	–	–	·	·
FC(F)(F)c1nnc2c(Sc3ccccc3)nc3ccc(Cl)cc3n12	–	97	–	–	96	–	99	–
Fc1ccccc1CNc1ncnc2sccc12	–	–	–	–	–	–	·	·
CCCn1c(NC(=O)c2ccco2)nc2ccccc21	–	–	–	–	–	–	·	·
O=C(O)c1cc(S(=O)(=O)Nc2ccc3c(c2)OCCO3)c(Cl)cc1Cl	–	55	–	–	–	–	42	67
CC(=O)Nc1ccc2c(c1)nc1n2CCN(C(C)c2ccccc2)C1 (stereo not drawn)	–	–	–	–	–	–	·	·
COc1cccc(/C=N/NC(=O)CNC(=O)COc2cccc(C)c2)c1O	–	54	–	–	–	–	47	45
COc1ccc(C(CCN2CCCC(C)C2)c2c(OC)cc(OC)c3c(C)cc(=O)oc23)cc1 (stereo not drawn)	–	–	–	–	–	–	·	·
O=C(COC(=O)Cc1ccc(Br)cc1)NCc1ccc(F)cc1	–	–	–	–	–	–	·	·
COc1ccc(OC)c(CN2CCN(C(=O)c3ccco3)CC2)c1	–	–	–	–	–	–	·	·
CCOc1ccc(-c2nc(N)ncc2-c2ccccc2)c(O)c1	–	50	–	–	–	?	–	·
CC(=O)NC(c1cccc([N+](=O)[O-])c1)c1ccc2cccnc2c1O (stereo not drawn)	102	77	·	·	97	–	81	–
CC#C[C@]1(O)CC[C@H]2[C@@H]3CCC4=CC(=O)CCC4=C3[C@@H](c3ccc(N(C)C)cc3)C[C@@]21C	–	–	–	–	–	–	·	·
CCC(=O)Nc1nn(CC(C)C)c2nc3ccc(C)cc3cc12	–	–	–	–	–	–	·	·
O=C(CNC(=O)c1ccco1)NCC(c1ccco1)N1CCCCC1 (stereo not drawn)	·	–	–	–	–	·	·	·
Cc1ccc2c(c1)C(c1ccc([N+](=O)[O-])cc1)=NNC(c1ccc(Br)cc1)=N2	–	71	–	–	–	–	–	·
CC(=O)Nc1ccc(CNc2ncnc3ccc(-c4c(C)noc4C)cc23)cc1	–	88	–	–	–	·	68	49
O=C(/C=C/c1ccco1)NC(=S)Nc1nc(-c2ccc3ccccc3c2)cs1	76	78	–	–	–	–	45	48
Cc1ccc(-n2c(C)cc(C3=NNC(=NC4CC4)SC3)c2C)cc1C	–	69	–	16	–	?	50	120
Cc1cc(NC(=O)c2c(F)cccc2Cl)n(-c2nc3ccccc3[nH]2)n1	–	68	–	–	–	109	–	·
